Rows were chosen to be rich in hits. Some 1.7% of all compounds tested hit in one or more screens of this group.
GLP1R ag – GLP-1 receptor (human) agonism; P43220; HEK293 GLP-1R CRE-luciferase, luminescence, 4-6 h; cells express a hypersensitive GLP-1R form; Potency, µM (series often up to 45.6 µM), actives largely listed as activators; 380,000 compounds, 0.007% hits
Target sequence (P43220 whole entry, looked up): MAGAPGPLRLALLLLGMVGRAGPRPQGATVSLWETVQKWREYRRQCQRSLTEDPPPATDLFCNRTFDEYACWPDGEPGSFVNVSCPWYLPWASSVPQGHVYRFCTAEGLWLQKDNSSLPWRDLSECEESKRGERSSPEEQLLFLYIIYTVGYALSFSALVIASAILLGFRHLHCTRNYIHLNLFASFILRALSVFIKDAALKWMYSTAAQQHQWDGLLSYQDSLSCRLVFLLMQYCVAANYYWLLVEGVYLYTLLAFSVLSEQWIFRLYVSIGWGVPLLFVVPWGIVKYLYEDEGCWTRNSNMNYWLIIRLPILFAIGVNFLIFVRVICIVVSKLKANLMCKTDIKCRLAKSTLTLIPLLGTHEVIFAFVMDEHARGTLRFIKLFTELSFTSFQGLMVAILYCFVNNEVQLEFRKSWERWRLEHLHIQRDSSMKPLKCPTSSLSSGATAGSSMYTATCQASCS
GLP-1R inv ag – acts as inverse agonist at human GLP-1 receptor | AID 624417 | 410,000 compounds, 1.6% hits | HEK293 GLP-1R CRE-luciferase, luminescence, 24 h; GLP-1R form is constitutively active | Potency, µM (titrated, usually from 38.3 µM), actives largely listed as inhibitors; further: nearly all actives have a fitted effect of over 55% in size
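Readout was luciferase luminescence, measured 12 min after detection reagent at room temperature. Beforehand, GLP-1R reporter HEK293 cells had sat 12 h, then received compounds for 24 hr at 37 deg C.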
PTHR1 agonist – activates the human parathyroid hormone receptor PTHR1 | Potency, µM (doses to about 115 µM), usual class: activators | Q03431 | AID 743266 | HEK293 GP2 PTHR1 cells, GloSensor cAMP luminescence, 1 h | 410,000 compounds, 0.075% hits; further: nearly all actives have a fitted effect of over 55% in size
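HEK-293-derived GP2 cells expressing PTHR1 and a GloSensor cAMP reporter, 3,000/well, plated overnight, given luciferin plus IBMX (each 0.5 mM as added) for 1 h at 37 °C, then compound for 1 h at 37 °C. Luminescence was read after 15 min at room temperature.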
HEK293 tox – cytotoxicity counter-screen for GLP-1 receptor inverse agonists. Potency, µM (doses to about 38.3 µM), usual class: inhibitors. 410,000 compounds, 0.13% hits. HEK293 cAMP-luciferase reporter cells, luminescence, 24 h. AID 624418;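 further: loss of luciferase light is scored as toxicity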
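A 23 nL compound transfer followed 12 hours of cell culture at 37 deg C; exposure then lasted 24 hr. Luciferase assay detection reagent was dispensed and plates read for luminescence after a 12 min room-temperature wait.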
Large screens that a line does not name were inactive. The call rests on the fitted dose curve; in most records, active means well fitted curve in the direction sought with a large enough effect; inconclusive means small, poorly fitted or top-dose-only effect, or another doubt; inactive means no such curve, though single readings can be large; an effect the other way counts as inactive or inconclusive.

CCCCN(CCCNc1ncnc2nc[nH]c12)c1ccccc1	GLP-1R inv ag 10µM
Cc1nnc2c(N3CCN(c4ccc(F)cc4)CC3)nc3ccc(C(=O)c4ccccc4)cc3n12	none (no result: GLP1R ag)
O=S(=O)(c1ccccc1)N1CCC(O)(CSc2ccccc2)CC1	GLP-1R inv ag 10µM
CC1CCCC(NC(=O)c2cccc(S(=O)(=O)NCc3ccccc3)c2)C1C (stereo not given)	GLP-1R inv ag 11.2µM
Cc1cccc2nc(-c3ccco3)c(Nc3ccc4c(c3)OCO4)n12	GLP-1R inv ag 8.9µM
O=C(CSc1ncnc2c1nnn2Cc1ccccc1)NC1CCCC1	none
CCOc1ccc(OCC)c(NC(=O)CN2CCN(c3cccc(C)c3)CC2)c1	GLP-1R inv ag inconclusive
COc1ccc(NC(=O)c2nnn(CC(=O)Nc3cc(C)cc(C)c3)c2N)c(OC)c1	none
COc1cccc2c1C1COC3C4CC(C(=O)O)C(C(C2)N13)N4C (stereo not given)	GLP-1R inv ag 3.98µM, HEK293 tox inconclusive
O=C(Nc1ccccc1)N(Cc1cccs1)c1ccc(F)cc1	GLP-1R inv ag inconclusive (no result: GLP1R ag)
CCN1C(=O)[C@H]2[C@@H](c3ccc(-c4cccc(Cl)c4)cc3)N[C@@](Cc3ccccc3)(C(=O)OC)[C@H]2C1=O	GLP-1R inv ag 7.94µM
COCCn1c(C)cc(C(=O)CSc2nnc(C)s2)c1C	GLP-1R inv ag 1.3µM
O=C1CSc2nc3ccccc3n21	none
COc1cccc2c1C(CCCC(=O)O)CCC2 (stereo not given)	none
CCOc1ncccc1C(=O)OCc1ccc(C(=O)OC)cc1	GLP1R ag 11µM, HEK293 tox inconclusive
O=C(c1cccc(NS(=O)(=O)c2ccc(F)c(F)c2)c1)N1CCN(C(c2ccccc2)c2ccccc2)CC1	GLP-1R inv ag 4µM
CCN(c1ccccc1)S(=O)(=O)c1cc(C(=O)NCC(c2ccc(OC)cc2)N(C)C)ccc1C (stereo not given)	GLP-1R inv ag 11µM
C=CC[C@H](CC(=O)N(CCO)Cc1ccccc1)C(=O)N[C@H](COC(=O)[C@@H](CC=C)Cc1ccc(F)cc1)C(C)(C)C	GLP-1R inv ag 10µM
COc1ccc(C=O)cc1Cn1ccnc1	none
COc1ccc(C)cc1NC(=O)C(CCSC)NS(=O)(=O)c1ccc2c(c1)oc(=O)n2C (stereo not given)	none (no result: GLP1R ag)
COc1ccc(C(CNC(=O)c2ccc(S(=O)(=O)N(C)C)cc2)N(C)C)cc1 (stereo not given)	none
O=C(CCC(=O)N1CCN(c2ccc(Cl)c(Cl)c2)CC1)c1ccccc1	GLP-1R inv ag 11.2µM
Cc1ccc(/C=C/c2onc(C)c2S(=O)(=O)N2CCC(C(=O)N3CCN(C)CC3)CC2)cc1	GLP-1R inv ag 6.31µM
C/C(=N\Nc1nc(N2CCCCC2)nc(N2CCOCC2)n1)c1ccccc1O	GLP-1R inv ag 2.51µM
O=C(OCc1ccccc1)/C(=C/c1cccc(Br)c1)NC(=O)c1ccco1	GLP-1R inv ag 10µM
CC(C)(C)OC(=O)N(CCc1ccccc1)Cc1cccc(OCc2cccc(NC(=O)C3CCCC3)c2)c1	GLP-1R inv ag 10µM
Cn1cc(/C=N/Nc2ccccc2)c2ccccc21	GLP-1R inv ag 11µM
Cc1cc(Cl)cc(Br)c1OCCCNCC(C)O (stereo not given)	GLP-1R inv ag 4µM
COc1cccc(CNC(=O)C2CCCN(S(=O)(=O)c3ccc4c(ccn4C)c3)C2)c1OC (stereo not given)	none (no result: GLP1R ag)
Oc1ccccc1Nc1nc(NCc2ccccc2)c2ccccc2n1	GLP-1R inv ag inconclusive, HEK293 tox inconclusive
CCOC(=O)[C@]12CCCC=C1N(CCc1ccc(OC)c(OC)c1)C(=O)[C@H](CC(=O)NCCCCc1ccccc1)C2	GLP-1R inv ag 10µM (no result: GLP1R ag)
Cc1nn(C(C)C(=O)NCc2ccc(OC(C)C)cc2)c(=O)c2c1sc1ccccc12 (stereo not given)	PTHR1 agonist inconclusive (no result: GLP1R ag)
CCOC(=O)C1=C(N)Oc2ccc3ccccc3c2C1c1ccc(O)cc1 (stereo not given)	GLP-1R inv ag inconclusive
Cc1nc2c(-c3ccc(F)cc3)c(C)nn2c(C)c1CCC(=O)NC(C)CCc1ccco1 (stereo not given)	GLP-1R inv ag 7.1µM
COc1ccc(Cl)cc1NC(=O)CSc1nc2ccccc2nc1N1CCCCC1	none (no result: GLP1R ag)
COc1ccc(Cn2ccc3nc(C)c(C(=O)Nc4cc(OC)c(OC)c(OC)c4)cc3c2=O)cc1	none (no result: GLP1R ag)
CCc1nnc(SCc2ccc(F)cc2Cl)c2cc3sc(C)cc3n12	none (no result: GLP1R ag)
CCN1CCN(C(=O)CN(c2cccc(Br)c2)S(=O)(=O)c2ccccc2)CC1	none
O=[N+]([O-])c1ccc(/C=C/c2ccc3ccccc3n2)cc1	GLP-1R inv ag 10µM
O=S(=O)(c1cccs1)N1CCN(CC(O)COc2cc(Cl)ccc2Cl)CC1 (stereo not given)	GLP-1R inv ag 7.94µM
CN(C)CCNC(=O)c1cccc2nc3c(ccc4ccccc43)nc12	GLP-1R inv ag 8.91µM
CCOc1ccccc1N=C1SC(CC(=O)Nc2ccc(OC)cc2OC)C(=O)N1CCC1=CCCCC1 (stereo not given)	GLP-1R inv ag 2.82µM
CC(C)NCC(O)Cn1c2c(c3ccccc31)CCc1c-2cnn1-c1ccccc1 (stereo not given)	GLP-1R inv ag 10µM, HEK293 tox inconclusive
Cc1cc(C)cc(NC(=O)Nc2cc(S(=O)(=O)N(C)C)ccc2C)c1	GLP-1R inv ag 10µM
COc1ccc(N2C(=O)C(CC(=O)Nc3ccc(F)cc3)N(Cc3ccc4c(c3)OCO4)C2=O)cc1 (stereo not given)	none (no result: GLP1R ag)
Cc1cc(NC(=O)CSc2nc(-c3ccc(Cl)cc3)cs2)no1	none
O=C1[C@H]2[C@@H](c3ccc(C(F)(F)F)cc3)N[C@]3(CCCN(Cc4ccc(F)cc4)C3=O)[C@H]2C(=O)N1Cc1ccccc1	GLP-1R inv ag 8.91µM, HEK293 tox inconclusive
CN1C(CSCC(F)(F)F)Nc2cc(Cl)c(S(N)(=O)=O)cc2S1(=O)=O (stereo not given)	none (no result: GLP-1R inv ag, PTHR1 agonist, HEK293 tox)
O=C(c1cc2sccc2n1Cc1ccc(F)cc1)N1CCN(c2nc3ccccc3s2)CC1	GLP-1R inv ag 4.5µM
CCOC(=O)c1cc(C)n(CC2CCC(C(=O)Nc3cccc(C)c3)CC2)c1C (stereo not given)	GLP-1R inv ag inconclusive (no result: GLP1R ag)
CCOc1cccc(C2CC(=O)Nc3cc4c(cc32)OCCO4)c1 (stereo not given)	GLP-1R inv ag inconclusive, HEK293 tox inconclusive (no result: GLP1R ag)
CC1CCCC(C)N1C(=O)CSc1nnc(-c2c[nH]c3ccccc23)o1 (stereo not given)	none
C=CC[C@H](CC(=O)NCCO)C(=O)N[C@H](COC(=O)[C@@H](CC=C)Cc1ccc(F)cc1)Cc1ccccc1	GLP-1R inv ag 10µM, HEK293 tox inconclusive
CC(C)(C)OC(=O)N(CCc1ccccc1)Cc1ccccc1OCc1cccc(NC(=O)C2CCCC2)c1	GLP-1R inv ag 2.8µM
CCC(=O)Nc1ccc(-c2ccc(N3CCC(C)CC3)nn2)cc1	GLP-1R inv ag 7.94µM
Cc1[nH]c2ccccc2c1C(c1ccccc1)c1ccc(Cl)s1 (stereo not given)	GLP-1R inv ag 10µM (no result: GLP1R ag)
O=C(NC1CCCCC1)C(c1ccc(C(F)(F)F)cc1)n1c(=O)c(-c2cc3ccccc3[nH]2)nc2ccccc21 (stereo not given)	GLP-1R inv ag 2.51µM (no result: GLP1R ag)
O=C(CCn1cccn1)Nc1ccc(Br)cc1F	none (no result: GLP1R ag)
